Screening data (PubChem)
D2 PAM-1: positive allosteric modulators of human D2 dopamine receptor. P14416. HEK293 T-REx D2, calcium flux, EC20 dopamine potentiation. potentiation, % at 10 µM. 0.34% of 340,000 active;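 active means potentiation over 3 SD above the plate norm, cut at about 30% in these data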; further: 0% is about no effect
Target sequence (P14416 whole entry, looked up): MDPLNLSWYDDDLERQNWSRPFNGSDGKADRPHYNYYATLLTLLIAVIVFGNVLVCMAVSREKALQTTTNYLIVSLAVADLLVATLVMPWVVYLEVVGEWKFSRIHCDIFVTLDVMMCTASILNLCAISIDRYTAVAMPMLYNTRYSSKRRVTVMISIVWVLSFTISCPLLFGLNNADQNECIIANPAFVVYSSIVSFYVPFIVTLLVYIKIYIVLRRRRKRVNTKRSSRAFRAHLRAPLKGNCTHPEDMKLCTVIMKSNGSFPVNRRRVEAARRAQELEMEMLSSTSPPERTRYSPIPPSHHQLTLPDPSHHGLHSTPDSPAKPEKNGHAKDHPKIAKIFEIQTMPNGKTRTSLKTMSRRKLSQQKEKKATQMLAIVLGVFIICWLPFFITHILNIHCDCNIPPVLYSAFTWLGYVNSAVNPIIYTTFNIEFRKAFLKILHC
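Potentiation of an EC20 dopamine calcium response is measured in a force-coupled, tetracycline-inducible Hek293 Trex D2 line. Compound-only kinetic reads over 180 s flag agonists before dopamine addition.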
D2 ag-1: activates the human D2 dopamine receptor; P14416; HEK293 T-REx D2 cells, calcium flux agonist mode; activation, % at 2 µM; 0.53% of 340,000 active;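 active means activation over 3 SD above normal in the single-dose calcium agonist read, cut at about 30% in these data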; further: 0% is about no effect
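Tetracycline-induced HEK293 T-REx cells with force-coupled D2 receptor, plated overnight at 30 C, loaded with no-wash calcium dye. After a 10 s baseline, compound was pin-added and calcium flux read kinetically for 180 s; calcium rises flagged agonists.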
D2 antag: antagonists of human D2 dopamine receptor. P14416. HEK293 TREx D2 cells, calcium flux, dopamine EC80. inhibition, % at 10 µM. 2% of 340,000 active. AID 485344; in the data active means inhibition above about 30%; inactive means below that, where a call was filed; further: 0% is about no effect
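Tetracycline-induced HEK293 TREx cells expressing D2 receptor forced-coupled to calcium signalling, loaded with no-wash calcium dye. Compounds added and calcium flux read 180 s, then dopamine added at EC80 and read a further 180 s.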
D2 PAM-2: human D2 receptor positive allosteric modulation; P14416; DiscoveRx D2 beta-arrestin cells, luminescence, 90 min; 100% = 57 uM dopamine signal; potentiation, % (no concentration beside the values); AID 624464; 0.23% of 360,000 active; in the data active means potentiation above about 50%; inconclusive means mostly about 30% to 49%
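D2 cells co-treated with compound plus 50 nM dopamine (EC20) for 90 min at 37 deg C to detect potentiation. Beta-arrestin recruitment was read as enzyme-fragment luminescence after 1 h at ambient temperature. Full response was set by 57 uM dopamine.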
D2 ag-2: activates the human D2 dopamine receptor. DiscoveRx PathHunter D2 beta-arrestin, luminescence, 90 min; 100% = 57 uM dopamine signal. AID 624465. activation, % (no concentration beside the values). 0.084% of 360,000 active. P14416; in the data active means activation above about 40%; inconclusive means between about 15% and that limit
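DiscoveRx PathHunter D2 beta-arrestin cells (2,100/well) attached overnight, then compound-stimulated 90 min at 37 C in HBSS/10 mM HEPES/0.1% Tween-20 buffer; beta-galactosidase complementation read by luminescence after 1 h at ambient temperature. Dopamine 57 uM final (EC100) as control.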
Numbers without * were called inactive. Sampled rows, rich in hits. Any-hit rate of the full collection: about 2.4%.

How did CN1c2ccccc2-c2nc(SCC(=O)Nc3ccccc3)ncc2S1(=O)=O do in these assays?
D2 PAM-1: -6; D2 ag-1: 0

What do the screens show for `Cn1c(N)c(C(=O)/C=C/c2ccccc2)c(=O)[nH]c1=O`?
D2 PAM-1: 5; D2 ag-1: 1; D2 antag: 54*; D2 PAM-2: -2; D2 ag-2: -1

Results for COc1ccc(/C=N/NC(=O)c2nnn(-c3nonc3N)c2-c2cccs2)cc1OC ?
D2 PAM-1: 4; D2 ag-1: 0; D2 antag: 2; D2 PAM-2: 5; D2 ag-2: 5

How did COc1ccccc1-n1c(SCC(=O)Nc2nnc(C)s2)nc2c(c1=O)SCC2 do in these assays?
D2 PAM-1: 31*; D2 ag-1: 1; D2 antag: 6; D2 PAM-2: 0; D2 ag-2: 1

Results for N/C(=N\OC(=O)c1ccc(Cl)cc1Cl)c1cccnc1 ?
D2 PAM-1: 6; D2 ag-1: 1; D2 antag: 10; D2 PAM-2: 9; D2 ag-2: 50*

What do the screens show for `Cc1ccc(C(=O)COC(=O)c2cccc(NC(=O)c3ccc([N+](=O)[O-])cc3[N+](=O)[O-])c2)cc1`?
D2 PAM-1: 6; D2 ag-1: 0; D2 antag: 11; D2 PAM-2: 122*; D2 ag-2: inconclusive

What do the screens show for `COc1cccc(-c2nc(SC(C(C)=O)C(=O)N(C)C)c3c(=O)n(C)c(=O)n(C)c3n2)c1` (stereo not drawn)?
D2 PAM-1: 8; D2 ag-1: 0

Results for CC(C)COC(=O)n1c(SCC(N)=O)nc2ccccc21 ?
D2 PAM-1: 1; D2 ag-1: -2; D2 antag: -21; D2 PAM-2: -19; D2 ag-2: -2

How did CCOc1ccc(Nc2sc(C(=O)c3ccc4c(c3)OCO4)c(N)c2S(=O)(=O)c2ccc(C)cc2)cc1 do in these assays?
D2 PAM-1: 1

How did O=C(N/N=C/c1c(F)cccc1Cl)c1ccc(Cn2cc(Br)cn2)o1 do in these assays?
D2 PAM-1: -7; D2 ag-1: -3; D2 antag: -7; D2 PAM-2: -11; D2 ag-2: -4

Results for Cc1cc(C)cc(-n2ccn(CC(=O)c3ccc(F)cc3)c(=O)c2=O)c1 ?
D2 PAM-1: -9; D2 ag-1: 0

What do the screens show for `C=CCOc1ccccc1CNCCCN1CCOCC1`?
D2 PAM-1: 37*; D2 ag-1: 0; D2 antag: -5; D2 PAM-2: -12; D2 ag-2: -1

Results for O=C(CCN1CCN(c2ccccc2)CC1)NNC(=O)c1ccccc1 ?
D2 PAM-2: -12; D2 ag-2: 4

Results for CCCNC(=O)C1CCC(CNS(=O)(=O)c2ccc3c(c2)CC(C)N3C(C)=O)CC1 (stereo not drawn) ?
D2 PAM-1: 10; D2 ag-1: 2; D2 antag: 41*; D2 PAM-2: -10; D2 ag-2: -2

How did CCOc1ccc(NC(=O)C2CCCN(c3nn4cc(-c5ccc(OC)cc5)nc4s3)C2)cc1 (stereo not drawn) do in these assays?
D2 PAM-1: 4; D2 ag-1: 0

Results for CCOC(=O)N1CCN(C(=O)c2cc(C)no2)CC1 ?
D2 PAM-1: 30*; D2 ag-1: 0; D2 antag: 21; D2 PAM-2: -2; D2 ag-2: -3

What do the screens show for `O=C(NCC(c1cccnc1)N1CCN(c2ccccc2)CC1)OCc1ccccc1` (stereo not drawn)?
D2 PAM-1: 31*; D2 ag-1: 0; D2 antag: -3; D2 PAM-2: -4; D2 ag-2: 5

Results for O=C1Cc2ccccc2Sc2c(OCCN3CCCCC3)cccc21 ?
D2 PAM-1: -18; D2 ag-1: 2; D2 antag: 80*; D2 PAM-2: -32; D2 ag-2: -9

How did CCC1CCCCN1CCCCOc1cccc(Cl)c1 (stereo not drawn) do in these assays?
D2 PAM-1: -25; D2 ag-1: 0; D2 antag: 55*; D2 PAM-2: -16; D2 ag-2: -1

What do the screens show for `CCc1ccc(CN(Cc2ccco2)c2cnc(S(C)(=O)=O)nc2C(=O)Nc2c(C)cccc2C)cc1`?
D2 PAM-1: -1; D2 ag-1: 3

What do the screens show for `CCN(CC)C(=O)N1CCN(Cc2ccc3c(c2)OCO3)CC1`?
D2 PAM-1: -10; D2 ag-1: 33*; D2 antag: -16; D2 PAM-2: -4; D2 ag-2: -2

Results for COc1ccccc1N1CCN(Cc2cccc(OC)c2OC)CC1 ?
D2 PAM-1: -14; D2 ag-1: -1; D2 antag: 71*; D2 PAM-2: -45; D2 ag-2: -2

What do the screens show for `NS(=O)(=O)c1ccc(CNC(=O)CCSCCC(=O)NCc2ccc(S(N)(=O)=O)cc2)cc1`?
D2 PAM-1: 0; D2 ag-1: -2; D2 antag: 33*; D2 PAM-2: -7; D2 ag-2: -2

What do the screens show for `Cc1ccc(-n2ncc(C(=O)NCCc3c[nH]c4ccccc34)c2C2CCN(C(=O)OC(C)(C)C)CC2)cc1C`?
D2 PAM-1: 5

Results for CCCC(=O)Nc1ccc2oc(-c3cccnc3)nc2c1 ?
D2 PAM-1: 13; D2 ag-1: -1; D2 antag: 32*; D2 PAM-2: inconclusive; D2 ag-2: -2

How did OCC1CCCCN1C(=S)NCc1ccco1 (stereo not drawn) do in these assays?
D2 PAM-1: -6; D2 ag-1: 1; D2 antag: 8; D2 PAM-2: inconclusive; D2 ag-2: 0

What do the screens show for `COc1ccccc1NC(=O)Cn1c(O)c(N=NC(=O)c2ccccc2O)c2ccccc21`?
D2 PAM-1: -4; D2 ag-1: 4; D2 antag: 55*; D2 PAM-2: 9; D2 ag-2: inconclusive

What do the screens show for `Cc1ccc(C(C)C)cc1NC(=O)Nc1ccc([N+](=O)[O-])cc1`?
D2 PAM-1: -23; D2 ag-1: 4; D2 antag: 37*; D2 PAM-2: -23; D2 ag-2: 9

Results for CCOC(=O)CCNC(=O)Nc1ccc2nc(C)n(Cc3cccc(Cl)c3)c(=O)c2c1 ?
D2 PAM-1: 35*; D2 ag-1: -2; D2 antag: -15; D2 PAM-2: 7; D2 ag-2: 0

How did COc1cccc(C(=O)Nc2nc(-c3nnn(-c4cccc(Cl)c4C)c3C)ns2)c1 do in these assays?
D2 PAM-1: -8; D2 ag-1: 0

How did CCOc1cc(C(=O)Nc2ccc([N+](=O)[O-])cn2)cc(OCC)c1OCC do in these assays?
D2 PAM-1: -31; D2 ag-1: 0; D2 antag: 69*; D2 PAM-2: -10; D2 ag-2: -5
